Data reported in PubChem BioAssay (NCATS).
Inconclusive results are not listed. Some structures have more than one record in an assay (separate samples or runs), and their calls can disagree. The source made the active and inactive calls. The call rests on the fitted dose curve; in most records, active means well fitted curve in the direction sought with a large enough effect; inconclusive means small, poorly fitted or top-dose-only effect, or another doubt; inactive means no such curve, though single readings can be large; an effect the other way counts as inactive or inconclusive.

Test: qHTS assay to identify small molecule inhibitors of chordoma cells - UCH-2 (AID 1259356)
Conditions: UCH-2 chordoma viability, CellTiter-Glo ATP luminescence, 48 h; series mostly up to 46.1 µM; activity change, negative = inhibition: at the top concentration
On the % scale 0 is the no-effect control and ±100 the full control effect; potency means the concentration at half of the fitted maximal effect.

Compound | Potency | activity change, negative = inhibition
[H+].[H+].[Hg+2].[O-]B([O-])[O-].[c-]1ccccc1 | 13 µM (active) | –
CC1(C)S[C@@H]2[C@H](N)C(=O)N2[C@H]1C(=O)O | – | 1.32% [at 20.6 µM] (inactive)
C[C@]12C=CC(=O)C=C1CC[C@@H]1[C@@H]2CC[C@]2(C)OC(=O)CC[C@@H]12 | – | 13.1% (inactive)
CCC1(c2ccccc2)C(=O)NC(=O)NC1=O | – | 5.33% (inactive)
CCNCC(O)c1cccc(O)c1 (configuration not stated) | – | 4.14% [at 20.6 µM] (inactive)
CCCCCCCCOC(=O)c1ccccc1C(=O)OCCCCCCCC | – | 4.1% (inactive)
C[C@]12CC[C@H]3[C@@H](CC[C@@]45O[C@@H]4C(O)=C(C#N)C[C@]35C)[C@@H]1CC[C@@H]2O | – | 3.53% (inactive)
COC(=O)[C@@H]1[C@H]2CC[C@@H](C[C@H]1OC(=O)c1ccccc1)N2C | – | 10.5% (inactive)
CN1CCCC(=C(c2cccs2)c2cccs2)C1 | – | 0.0035% (inactive)
CN1[C@H]2CC[C@@H]1[C@@H](C(=O)O)[C@@H](OC(=O)c1ccccc1)C2 | – | 3.27% (inactive)
CNC(=O)Oc1ccccc1C(=O)Nc1ccccc1 | – | 8.95% (inactive)
C[C@@H](CO)NC(=O)[C@@H]1C=C2c3cccc4[nH]cc(c34)C[C@H]2N(C)C1 | – | 1.72% (inactive)
Cn1sc(Cl)cc1=O | – | 3.88% (inactive)
C[C@]12CC[C@H](O)C[C@H]1CC[C@@H]1[C@@H]2CC[C@]2(C)[C@@H](c3ccc(=O)oc3)C[C@H]3O[C@]132 | 6.51 µM (active) | –
CCCCNCC(O)c1ccc(O)cc1 (configuration not stated) | – | 20% (inactive)
CC(N)Cc1ccc(O)cc1 (configuration not stated) | – | 3.36% (inactive)

Compound | Potency | activity change, negative = inhibition
CCCC(=O)OC(C(Cl)(Cl)Cl)P(=O)(OC)OC (configuration not stated) | – | -6.12% (inactive)
O[C@H]1[C@H]2[C@H](O)CCCN2C[C@H]1O | – | -2.6% (inactive)
CCC(N)Cc1c[nH]c2ccccc12 (configuration not stated) | – | 1% (inactive)
Oc1ccc2c3c1O[C@H]1[C@@H](O)CC[C@@]4(O)[C@@H](C2)N(CC2CCC2)CC[C@]314 | – | 17.1% (inactive)
C[C@]12CCC(=O)C=C1C=C[C@@H]1[C@@H]2CC[C@@]2(C)[C@H]1CC[C@@]2(O)CCC(=O)O | – | 8.48% [at 20.6 µM] (inactive)
O=c1[nH]cc(N(CCCl)CCCl)c(=O)[nH]1 | – | -0.773% (inactive)
C=C[C@H]1CN2CC[C@H]1C[C@@H]2[C@@H](O)c1ccnc2ccccc12 | – | 5.48% (inactive)
CC(C)CCC(=O)O[C@H]1CC[C@H]2[C@@H]3CCC4=CC(=O)CC[C@]4(C)[C@H]3CC[C@]12C | – | 6.39% (inactive)
O=C(C[C@@H]1NCCC[C@H]1O)Cn1cnc2cc(Br)c(Cl)cc2c1=O | – | -9.84% (inactive)
NCC(O)c1cccc(O)c1 (configuration not stated) | – | -16.4% (inactive)
O=C1CN=C(c2ccccc2)c2cc(Cl)ccc2N1CC1CC1 | – | -0.756% (inactive)
CN1[C@@H]2CC[C@H]1CC(OC1c3ccccc3CCc3ccccc31)C2 (some centres not stated) | – | 3.49% [at 20.6 µM] (inactive)
CC(=O)O[C@H]1CC[C@@]2(C)C(=CC[C@@H]3[C@@H]2CC[C@]2(C)C(=O)CC[C@@H]32)C1 | – | -7.02% [at 20.6 µM] (inactive)
OC(c1ccccc1)(c1ccccc1)C1CN2CCC1CC2 (configuration not stated) | – | -23.5% (inactive)
CCCC(C)(COC(N)=O)COC(=O)NC1CC1 (configuration not stated) | – | -3.59% (inactive)

Test: P-glycoprotein substrates identified in KB-8-5-11 adenocarcinoma cell line, qHTS therapeutic library screen (AID 1346987); further: nearly all actives have a fitted effect of over 65% in size
Conditions: KB-8-5-11 (P-gp overexpressing) viability, CellTiter-Glo, 72 h; series mostly up to 44.5 µM; activity change, negative = cytotoxicity: at the top concentration
Procedure, shortened: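 Steps: plate 500 KB-8-5-11 cells/well in DMEM + 10% FCS (colchicine removed); pin compounds in dose-response; incubate 72 h, 37 degree C, 5% CO2; add CellTiter-Glo, 5 min; read luminescence.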

Compound | Potency | activity change, negative = cytotoxicity
[H+].[H+].[Hg+2].[O-]B([O-])[O-].[c-]1ccccc1 | 1.3 µM (active) | –
CC1(C)S[C@@H]2[C@H](N)C(=O)N2[C@H]1C(=O)O | – | -1.5% [at 17.3 µM] (inactive)
C[C@]12C=CC(=O)C=C1CC[C@@H]1[C@@H]2CC[C@]2(C)OC(=O)CC[C@@H]12 | – | -22% (inactive)
N#CC(C#N)=Cc1cc(O)c(O)c(O)c1 | – | -20.3% (inactive)
CCC1(c2ccccc2)C(=O)NC(=O)NC1=O | – | 5.03% (inactive)
CCNCC(O)c1cccc(O)c1 (configuration not stated) | – | -20% [at 17.3 µM] (inactive)
CCCCCCCCOC(=O)c1ccccc1C(=O)OCCCCCCCC | – | -4.95% (inactive)
COC(=O)[C@@H]1[C@H]2CC[C@@H](C[C@H]1OC(=O)c1ccccc1)N2C | – | 10.9% (inactive)
CN1CCCC(=C(c2cccs2)c2cccs2)C1 | – | -5.86% (inactive)
CN1[C@H]2CC[C@@H]1[C@@H](C(=O)O)[C@@H](OC(=O)c1ccccc1)C2 | inactive | –
[O]=[Cr](=[O])([OH])[O][Cr](=[O])(=[O])[OH] | 23.1 µM (active) and inactive | –
Cn1sc(Cl)cc1=O | – | -3.76% (inactive)
C[C@]12CC[C@H](O)C[C@H]1CC[C@@H]1[C@@H]2CC[C@]2(C)[C@@H](c3ccc(=O)oc3)C[C@H]3O[C@]132 | 1.84 µM (active) | –
CCCCNCC(O)c1ccc(O)cc1 (configuration not stated) | – | 19.8% (inactive)
CC(N)Cc1ccc(O)cc1 (configuration not stated) | – | 2.28% (inactive)
CCCC(=O)OC(C(Cl)(Cl)Cl)P(=O)(OC)OC (configuration not stated) | – | -22.4% (inactive)

Compound | Potency | activity change, negative = cytotoxicity
CCCCCl | – | -10.3% (inactive)
O[C@H]1[C@H]2[C@H](O)CCCN2C[C@H]1O | – | 4.07% (inactive)
CCC(N)Cc1c[nH]c2ccccc12 (configuration not stated) | inactive | –
C[C@]12CCC(=O)C=C1C=C[C@@H]1[C@@H]2CC[C@@]2(C)[C@H]1CC[C@@]2(O)CCC(=O)O | – | -10.2% [at 17.3 µM] (inactive)
C=CCC1(C(C)CCC)C(=O)N=C(S)NC1=O (configuration not stated) | – | -4.48% (inactive)
O=c1[nH]cc(N(CCCl)CCCl)c(=O)[nH]1 | – | -16.5% (inactive)
CCN1C[C@]2(COC)[C@H](O)C[C@H](OC)[C@@]34[C@@H]5C[C@@]6(O)[C@H](OC(=O)c7ccccc7)[C@@H]5[C@@](OC(C)=O)([C@@H]([C@H](OC)[C@H]23)[C@@H]14)[C@@H](O)[C@@H]6OC | – | -12.1% (inactive)
CC(C)CCC(=O)O[C@H]1CC[C@H]2[C@@H]3CCC4=CC(=O)CC[C@]4(C)[C@H]3CC[C@]12C | 7.31 µM (active) | –
O=C(C[C@@H]1NCCC[C@H]1O)Cn1cnc2cc(Br)c(Cl)cc2c1=O | – | 5.56% (inactive)
NCC(O)c1cccc(O)c1 (configuration not stated) | – | -2.67% (inactive)
COC(COC(N)=O)C1=C(N2CC2)C(=O)C(C)=C(N2CC2)C1=O (configuration not stated) | 6.51 µM (active) | –
O=C1CN=C(c2ccccc2)c2cc(Cl)ccc2N1CC1CC1 | 9.2 µM (active) | –
CC(=O)O[C@H]1CC[C@@]2(C)C(=CC[C@@H]3[C@@H]2CC[C@]2(C)C(=O)CC[C@@H]32)C1 | – | -6.94% [at 17.3 µM] (inactive)
OC(c1ccccc1)(c1ccccc1)C1CN2CCC1CC2 (configuration not stated) | – | -4.03% (inactive)
CCCC(C)(COC(N)=O)COC(=O)NC1CC1 (configuration not stated) | – | -7.22% (inactive)
